# PubChem BioAssay (NCI)
# About 83,000 compounds went through this panel and 20% of them were active in at least one assay; those are over-represented in the sample as a whole.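 For each line, cells grew in 96-well plates with the test compound present at a single concentration for 48 hours.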 Unmarked numbers belong to inactive results. Active and inactive are the calls of the source. The calls were made as follows: active = growth percent below 10; inactive = the rest.
# How the values were obtained:
# Experiment in all cases: NCI-60 one-dose screen, 48 h (100 = growth as untreated, 0 = no growth, -100 = all killed)
# Details in all cases: 10 µM unless noted
# K-562 leukemia = system: K-562 leukemia
# MALME-3M melanoma = system: MALME-3M melanoma
# MDA-MB-231 breast = system: MDA-MB-231 breast
# RXF 393 renal = system: RXF 393 renal
# SF-268 CNS = system: SF-268 CNS
# SF-295 CNS = system: SF-295 CNS
# SF-539 CNS = system: SF-539 CNS
# UACC-257 melanoma = system: UACC-257 melanoma
# M14 melanoma = system: M14 melanoma
# HCT-15 colon = system: HCT-15 colon
# HT29 colon = system: HT29 colon
# SNB-75 CNS = system: SNB-75 CNS
# SNB-19 CNS = system: SNB-19 CNS
# U251 CNS = system: U251 CNS
# PC-3 prostate = system: PC-3 prostate
# SK-MEL-5 melanoma = system: SK-MEL-5 melanoma
# UACC-62 melanoma = system: UACC-62 melanoma
# LOX IMVI melanoma = system: LOX IMVI melanoma
# SK-MEL-28 melanoma = system: SK-MEL-28 melanoma
# SK-MEL-2 melanoma = system: SK-MEL-2 melanoma
SMILES,growth (K-562 leukemia),growth (MALME-3M melanoma),growth (MDA-MB-231 breast),growth (RXF 393 renal),growth (SF-268 CNS) [%],growth (SF-295 CNS),growth (SF-539 CNS),growth (UACC-257 melanoma),growth (M14 melanoma),growth (HCT-15 colon),growth (HT29 colon),growth (SNB-75 CNS),growth (SNB-19 CNS) [%],growth (U251 CNS),growth (PC-3 prostate),growth (SK-MEL-5 melanoma),growth (UACC-62 melanoma),growth (LOX IMVI melanoma),growth (SK-MEL-28 melanoma),growth (SK-MEL-2 melanoma)
COc1cc(OC)c(C2C(Cl)C(=O)N2Nc2ncnc3ccccc23)cc1OC (stereo not given),100%,93.2%,87.3%,112%,99.2,102%,104%,111%,88.6%,101%,112%,80.5%,98.9,91.7%,89.6%,99.3%,91.7%,45.6%,105%,121%
N#Cc1c(-c2ccc(Cl)cc2)nc(SCc2ccccc2)nc1N1CCNCC1,0.363% (active),84.4%,44.2%,74.4%,74.2,94.3%,75.6%,97.3%,82.1%,13.2%,-47.6% (active),69.5%,69.8,-65.6% (active),59.2%,84.5%,89.8%,-71.5% (active),108%,112%
N=C1CC(=O)NN1C(=O)CSc1nc2sc3c(c2c(=O)n1-c1ccc(Cl)cc1)CCCC3,94.6%,90.5%,87.7%,119%,99.7,97.6%,97.3%,106%,99.3%,106%,126%,73.7%,92.9,101%,95.6%,103%,93.9%,97.1%,108%,128%
COc1cc(-c2nc3ccc(-c4nnc(SCC(=O)Nc5ccc(C(=O)/C=C/c6ccc(Cl)cc6)cc5)o4)cc3[nH]2)cc(OC)c1OC,83.8%,101%,91.6%,112%,99.2,97.7%,74.7%,112%,105%,86.9%,102%,85.3%,93.4,77.6%,95.1%,91.4%,84%,-31.6% (active),102%,100%
N#Cc1nc(-c2ccccc2)oc1S(N)(=O)=O,21.5%,64.9%,47.9%,45.8%,110,101%,36.8%,78.3%,40.7%,27.1%,43.8%,91.7%,95.3,92.6%,81.4%,76.2%,66.6%,10.5%,69.5%,84.9%
N#Cc1c(-c2ccc(F)cc2)nc2c(C#N)c(Nc3ccccc3)nn2c1N,99.5%,113%,109%,110%,95.3,99.3%,97.3%,106%,109%,98.7%,102%,101%,96.3,104%,96.7%,99.2%,99.8%,99.8%,102%,105%
CC(C)NC(=O)c1cc(-c2ccc(NC(=O)Nc3ccc(N4CCOCC4)c(C(F)(F)F)c3)cc2)nc2cccnc12,24.6%,68.3%,48.7%,-9.17% (active),77.5,1.17% (active),20.9%,94.4%,73.2%,68.1%,60.8%,82.6%,62.6,47%,44.5%,78.7%,75.3%,47.9%,59.2%,75.5%
NS(=O)(=O)c1ccc(Nc2nc(SCC(=O)c3ccc(Cl)cc3)nc3ccccc23)cc1,84%,92.8%,87.9%,103%,104,95.1%,88.3%,102%,97%,86.6%,105%,75.3%,97.8,95.2%,89.9%,95.3%,79.4%,99.5%,100%,100%
COc1cc2nc(-c3ccc(C(F)(F)F)cc3)cc(OCCCNCC3CCCO3)c2cc1OC (stereo not given),10.2%,-15.6% (active),18.2%,3.22% (active),59.5,-33.6% (active),45.5%,-38.7% (active),-66.5% (active),13.7%,-7.81% (active),8.73% (active),75.3,55.7%,45.4%,4.75% (active),-22.1% (active),-13.4% (active),-26.8% (active),91.7%
CN(C)CCCOc1c2ccccc2nc2c1oc1ccc(Cl)cc12,-14.3% (active),-8.62% (active),7.86% (active),-74.1% (active),14.6,5.01% (active),6.92% (active),20%,-87.3% (active),-21.4% (active),-43.4% (active),5.58% (active),16.1,16.7%,5.23% (active),-16% (active),-49.7% (active),-85.1% (active),9.1% (active),9.55% (active)
N/C(=N\c1nc2c(Br)cccc2s1)C(Br)Br,3.75% (active),-36.7% (active),-9.45% (active),-51.1% (active),49.2,11.8%,-28.3% (active),51.4%,10.9%,-27.7% (active),-11.3% (active),-0.636% (active),27.7,-28.2% (active),13.5%,68.3%,-5.13% (active),-84.9% (active),-5.02% (active),-42.1% (active)
CCCC(=O)NC(c1cccnc1)c1cc(C)c2cccnc2c1O (stereo not given),22.6%,53.1%,35.5%,81.9%,42.1,32.3%,23.3%,20.9%,27.5%,24.2%,21.5%,77.5%,61.4,41.3%,56.9%,48.7%,28.4%,40.2%,42.5%,101%
COc1cc2cc(Oc3ccc(NC(=O)c4cccc(C(F)(F)F)c4)cc3)c(C)nc2cc1OCCN1CCCCC1,-48.2% (active),-86.1% (active),-100% (active),-16% (active),81.5,7.09% (active),-68.8% (active),-87.3% (active),-86.7% (active),-88.8% (active),-50.7% (active),90.8%,90.2,-63.8% (active),33.1%,38.7%,-65.8% (active),-93.6% (active),-88.5% (active),74%
COc1cccc(-c2nn(-c3ccccc3)cc2-c2ccnc(N3CCN(C(=O)Nc4ccc(F)cc4)CC3)c2)c1,30.8%,76.7%,52.6%,63.4%,85.3,64.8%,66.9%,85.8%,32.4%,35.8%,70%,66.5%,64.5,67.4%,44.3%,42.5%,43.8%,59%,69.6%,51.1%
C#C[C@]1(O)CC[C@H]2[C@@H]3CC=C4c5sc(-c6ccc(F)cn6)nc5CC[C@]4(C)[C@H]3CC[C@@]21C,6.31% (active),67.6%,17.1%,-50.7% (active),23,-70.6% (active),-45.8% (active),-31.8% (active),36.7%,30.5%,38.3%,-13.2% (active),31.5,15.7%,24.2%,33.4%,0.399% (active),-63.9% (active),-28.5% (active),-28.4% (active)
